Screens deposited in PubChem by Corson Lab, School of Medicine, Indiana University.
FECH inh: blocks human mitochondrial ferrochelatase activity; P22830; purified FECH, Ni-mesoporphyrin absorbance 550 nm; calls only at 10 µM (by protocol); 20,000 tested, 3.3% active; AID 1671448;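 active = enzyme reaction rate more than 3 SD below the solvent-only control wells on the same plate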;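 note: lower slope than DMSO wells means FECH inhibition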
Target sequence (P22830 whole entry, looked up): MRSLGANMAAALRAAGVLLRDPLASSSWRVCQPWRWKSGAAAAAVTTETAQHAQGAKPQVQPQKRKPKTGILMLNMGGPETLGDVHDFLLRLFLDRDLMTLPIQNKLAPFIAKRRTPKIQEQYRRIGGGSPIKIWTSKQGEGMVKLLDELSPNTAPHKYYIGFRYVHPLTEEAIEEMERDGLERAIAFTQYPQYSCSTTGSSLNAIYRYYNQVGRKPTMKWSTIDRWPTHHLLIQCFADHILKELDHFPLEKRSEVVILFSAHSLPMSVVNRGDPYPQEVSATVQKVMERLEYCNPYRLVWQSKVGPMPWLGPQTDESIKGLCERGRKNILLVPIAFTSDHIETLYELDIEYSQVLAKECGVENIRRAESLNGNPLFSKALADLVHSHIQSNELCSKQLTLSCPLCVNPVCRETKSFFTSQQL
Large screens that a line does not name were inactive. This is one part of a sample in which hits are shown more often than they occur.

Cc1ccc(CN2CCN(CC(=O)Nc3ccc(C)c(C)c3)S2(=O)=O)cc1	none
CC(C)(O)C#Cc1cccc(C(=O)N2CCc3nc[nH]c3C2)c1	none
CC(C)CCNC(=O)c1nc[nH]c1C(=O)NCC1CC1	none
CCOc1c(Nc2ccccc2F)c(=O)c1=O	none
CCc1ccc(-c2noc3c(=O)n(CCC(=O)Nc4ccc(S(N)(=O)=O)cc4)cnc23)cc1	none
Cc1cc(C)n2nc(CN(C(=O)Cc3ccccc3)c3ccc(Cl)cc3)nc2n1	none
COc1ccccc1N1CCN(S(=O)(=O)c2cc(N3C(=O)CCS3(=O)=O)ccc2C)CC1	none
CCN(CC)S(=O)(=O)c1cc(N2C(=O)CCS2(=O)=O)ccc1C	none
Cc1ccc(S(=O)(=O)N2CCN(Cc3nc4cccnc4n3-c3ccccc3)CC2)cc1C	none
CCn1c(C2CCN(C(=O)Cc3cn4ccsc4n3)CC2)n[nH]c1=O	none
CC(C)CNS(=O)(=O)c1ccc(N2C(=O)CCS2(=O)=O)cc1	none
CS(=O)(=O)NCC1CCN(Cc2cc3ccccc3[nH]c2=O)C1 (stereo not given)	none
CCCC(=O)Nc1ccc(Sc2c(CC)c(C)nc3ncnn23)cc1	none
Cc1cc(C)n2nc(CN(C(=O)c3cccs3)c3ccccc3)nc2n1	none
Cc1ccccc1-c1cc(O)c2c(c1)CN(C(=O)C1CCCO1)CCO2 (stereo not given)	none
CCN1CCN(C(=O)CN2c3ccc(C(C)C)cc3-c3ccccc3S2(=O)=O)CC1	FECH inh active
CCOC(=O)CNS(=O)(=O)c1cc(N2C(=O)CCS2(=O)=O)ccc1C	FECH inh active
C/C=C/Cc1nnc(C(=O)N2CCCC(CO)(CC(C)C)C2)o1 (stereo not given)	none
CCC(=O)Nc1ccccc1-c1nnc(SCC(=O)Nc2cccc(Cl)c2Cl)[nH]c1=O	none
COc1ccccc1CNC(=O)c1nc[nH]c1C(=O)NCc1ccccc1	FECH inh active
Cc1ccccc1-c1nc2nc(CNc3c(C)cccc3C)cc(=O)n2[nH]1	none
O=C(NC1CCCCC1)c1nc[nH]c1C(=O)NC1CCc2ccccc21 (stereo not given)	FECH inh active
Cn1c(=O)c(C(=O)Nc2ccc(Oc3ccc(Cl)cc3)cc2)nc2ccccc21	FECH inh active
Cc1cc(C)c2c(CC(=O)NCCc3nnc(N)s3)coc2c1C	none
CCc1c(C)nc2ncnn2c1Sc1ccccc1NC(=O)COc1ccc(C)cc1	none
COC(=O)C1CCN(S(=O)(=O)c2ccc(N3C(=O)CCS3(=O)=O)cc2)CC1	none
CCC(=O)Nc1nc2n(n1)C(c1ccc(OC)cc1)C=C(c1ccc(Cl)cc1)N2 (stereo not given)	none
CN(C)c1nccnc1N1CCC(CO)(Cc2ccc(Cl)cc2)CC1	none
O=S1(=O)N(Cc2ccccc2Cl)CCCN1Cc1ccc(F)cc1Cl	FECH inh active
CC(C)Cc1ncc2c(n1)CN(C(=O)CCc1nc(Cl)n[nH]1)C2	none
CCN(Cc1nc(C)no1)C(=O)c1cccc(-c2cccc(F)c2)c1	none
C=CCn1cc(CN(C)C(C)CC(=O)NC)c(C)n1 (stereo not given)	none
COc1ccc(F)c(CN2CCC3(CC2)CNC(=O)C3)c1Cl	none
Cc1ccc(N2C(=O)CCS2(=O)=O)cc1S(=O)(=O)N1CCN(c2ccc(F)cc2)CC1	FECH inh active
CCCc1nc2nc[nH]n2c(=O)c1NC(=O)Nc1ccc(Br)cc1	none
CC(C)c1ccc(NC(=O)CN2C(=O)CN(C)C(=O)c3ccccc32)cc1	none
CCc1ccc2c(c1)-c1ccccc1S(=O)(=O)N2CC(=O)Nc1ccccc1OC	none
Cc1ccccc1-c1nc2nc(CNC(C)C)cc(=O)n2[nH]1	none
CCCc1c(C)nc2ncnn2c1Sc1ccc(NC(=O)c2ccc(C)cc2)cc1	none
Cc1ccccc1N1C(=O)N(Cc2ccc(C(C)(C)C)cc2)c2ccccc2S1(=O)=O	none
CCOc1ccc(NC(=O)c2cc(-c3ccc(OC)c(S(N)(=O)=O)c3)n[nH]2)cc1	none
CCc1c(C)nc2ncnn2c1Sc1ccccc1NC(=O)C1CC1	FECH inh active
CCN(C1CCS(=O)(=O)C1)S(=O)(=O)c1cc(N2C(=O)CCS2(=O)=O)ccc1C (stereo not given)	FECH inh active
CC(C)(C)c1ccc(S(=O)(=O)NCCn2c(C(F)(F)F)nc3cccnc32)cc1	none
Cn1cnnc1-c1cc(Cl)ccc1Cl	none
COc1ccc(S(=O)(=O)N2CCN(c3nc(C)cc(N4CCCCC4)n3)CC2)cc1OC	none
Cc1n[nH]c(C)c1CNc1nc(-c2ccccc2)nc2c1CCNC2	none
Cc1cccc(NC(=O)CN2CCCN(Cc3ccccc3)S2(=O)=O)c1	none
O=C(Nc1nc2c(s1)CCCC2)c1cccc(CN2CC[C@H](O)C2)c1	none
CCCc1nc2nc[nH]n2c(=O)c1NC(=O)Nc1ccc(C)c(F)c1	none
CC(C)n1cncc1CN1CCOC(C(F)(F)F)C1 (stereo not given)	none
COc1ccc(OC)c(S(=O)(=O)NCCn2c(-c3ccc(C)cc3)nc3cccnc32)c1	none
CCc1nc(OCC(=O)NCc2ccc(C)cc2)c2c(-c3ccc(F)cc3)noc2n1	none
CSc1nccc(-c2ccc(Cl)cc2Cl)n1	FECH inh active
CN1CC2(CCN(CC(=O)N3CCc4ccccc43)C2)OC1=O (stereo not given)	none
Cc1ccc(NC(=O)CN2CCN(Cc3ccccc3C)S2(=O)=O)cc1C	none
O=c1[nH]nc(C2CC2)n1Cc1ccc(Cl)cc1Cl	FECH inh active
Clc1ccccc1CCNc1ncnc2oc3c(c12)CCCC3	FECH inh active
COc1ccc(NC(=O)CN2CCN(Cc3ccccc3C)S2(=O)=O)cc1OC	FECH inh active
CC(C)CCNC(=O)CN1c2ccc(Br)cc2-c2ccccc2S1(=O)=O	FECH inh active
CN1CC(=O)N(CC(=O)Nc2ccc(F)c(Cl)c2)c2ccccc2C1=O	FECH inh active
O=C(c1ccc(-c2ccccc2Cl)o1)N1CCC(n2ccnc2)C1 (stereo not given)	none
O=C(NC1CCCCC1)c1nc[nH]c1C(=O)NCc1ccccn1	FECH inh active
O=C(c1ccncn1)N1CCOc2c(O)cc(-c3cccnc3)cc2C1	none
CCc1c(C)nc2ncnn2c1Sc1ccc(NC(=O)c2ccccc2)cc1	none
Cc1c(-c2ccc(F)cc2)[nH]c2ccc(CNC(=O)c3cncn3C)cc12	none
CN1C[C@@H](NC(=O)c2ccco2)C[C@H]1C(=O)N1CCc2ccccc2C1	none
Cc1cc(NC(=O)c2cc3ccccc3o2)n(-c2ncnc3c2cnn3-c2ccc(Cl)cc2)n1	none
Cc1ccc2[nH]c(C(=O)O)c(CN(C)Cc3ncc[nH]3)c2c1	none
CC(C)NC(=O)c1nc[nH]c1C(=O)NC1CCCc2ccccc21 (stereo not given)	none
Cc1nn(C)c(C)c1CN(C(=O)CCN(C)S(C)(=O)=O)C(C)C	none
Cc1ccc(OCCc2nnc(NC(=O)C3C=CCN3)s2)cc1 (stereo not given)	none
Cc1ccc(-c2nc(N)nc3nc[nH]c23)c(-n2nc(C)cc2C)c1	none
COc1cccc(C(=O)Nc2cc(C)nn2-c2ncnc3c2cnn3-c2cccc(C)c2C)c1	none
COC(=O)c1cc2n(n1)CCN(c1ccnc(SC)n1)C2	none
C=CCCC(CN1CCCN(C)CC1)Oc1ccc(Cl)cn1 (stereo not given)	none
c1ccc(Nc2nc(NCc3cccnc3)nc3c2cnn3-c2ccccc2)cc1	none
COc1ccccc1OCC(=O)Nc1cc(C)nn1-c1ncnc2c1cnn2-c1ccc(Cl)cc1	none
COC(=O)c1cc(S(=O)(=O)N2CCCC2C(=O)NCc2ccc(OC)cc2)cn1C (stereo not given)	none
CCN(CCCNS(=O)(=O)c1ccc2c(c1)NC(=O)CC(=O)N2)c1ccccc1	none
CCc1ccc(S(=O)(=O)NCCn2c(C(F)(F)F)nc3cccnc32)cc1	none
CCc1ncc(C(=O)N2CCOc3c(O)cc(-c4cccnc4)cc3C2)cn1	none
O=C(c1ccc2oc(=O)n(Cc3ccccc3)c2c1)N1CCN(Cc2ccccc2)CC1	FECH inh active
Cc1cc(C)n(CCNC(=O)c2cc(C)nc3cc(F)ccc23)c(=O)n1	none
CN(C)CCCn1ccnc1-c1cnc(N)nc1	none
CSc1ccccc1NC(=O)CN1c2ccc(C(C)C)cc2-c2ccccc2S1(=O)=O	none
